Structures are written as SMILES. Results filed as inconclusive are left out. Activity calls are given as the source filed them.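 The calls were made as follows, unless noted: active = viability at or below 10% of carrier control in both of two separate runs; inconclusive = viability at or below 10% in only one of the two runs; inactive = the rest.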

The viability is a read-out of living cells in per cent, often relative to untreated cells. By inhibition is commonly meant the relative decrease from the control value, in per cent.

Assay [1] can be described thus: reducers of endogenous Her2 protein level, primary screen, SKBR3 breast tumor cells, AlphaScreen, ATP viability (AID 461;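 active = Her2 level under about 52% in both replicate screens, with viability over 70% of control, limit read from the data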;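 as to Her2 level: lower value means less Her2 protein in the cells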;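 as to viability: percent of carrier control wells set as 100% viability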). To be noted: 18-24 h, measured here: SKBR3 viability, ATP luminescence, at 10 µM. (Bead proximity is the source of the signal in Alpha formats.)
Assay [2] concerns the target Receptor tyrosine-protein kinase erbB-2 (Homo sapiens) (UniProt P04626). Described as above. Conditions: 18-24 h, at 10 µM, stronger effect = lower value.
A short description of assay [3]: SK-BR-3 cell growth inhibitors, pilot screen, 24 h, human (AID 572).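 Also: compound exposure lasted between 18 and 24 h rather than exactly 24 h; 100% = carrier-treated control wells.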 Conditions: SK-BR-3 viability, CellTiter-Glo luminescence, at 10 µM, stronger effect = lower value. For orientation: In ATP-based viability assays light output follows the ATP content of the culture.
Assay [4] can be described thus: HUVEC growth inhibition – cell-based, human, primary screen (AID 575;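 active = viability at or below 30% in both replicate assays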;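 also: 100% = median of untreated cell wells with 0.1% DMSO on each plate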). To be noted: HUVEC proliferation, CellTiter-Glo luminescence, 72 h; at 10 µM; stronger effect = lower value.
The nature of assay [5]: growth inhibitors of H69AR lung tumor, primary screen, human, duplicate replicates (AID 580;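 active = viability at or under a set limit in both replicates, limit being median viability minus 3 SD, cut at about 48% in these data, passing the limit was not always enough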;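 also: 100% = mean luminescence of untreated wells and 0% = no signal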). Conditions: H69AR lung tumor cells viability, ATP luminescence, 72 h; at 10 µM; stronger effect = lower value.
The nature of assay [6]: reversal of MRP1-mediated doxorubicin resistance, pilot screen, H69AR cells, doxorubicin co-treatment (AID 601;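 active = viability loss from added drug above about 55%, and viability with drug at most 40%, in both replicates, limit read from the data, passing the limit was not always enough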). To be noted: CellTiter-Glo, 72 h, at 10 µM; for differential viability (reversal): stronger effect = higher value.
Assay [7] can be described thus: 384-well plate pilot, post-Golgi transport modulator project, inhibition of yeast transport mutant growth (AID 636; in the data active = inhibition above about 31%). To be noted: absorbance 615 nm, about 18 h, stronger effect = higher value.
Assay [8] in a line: growth suppression of yeast trafficking mutant, preliminary HTS, modulators of trafficking downstream of Golgi apparatus project, 1536-format plate, OD 615 nm (AID 637; in the data active = inhibition above about 30%). Conditions: yeast transport mutant growth, absorbance 615 nm, 18 h; stronger effect = higher value.
Assay [9] is described as follows: OD615 S. cerevisiae growth inhibition, permissive medium, pilot counter-assay, permissive growth control for S. cerevisiae lifespan shortening project (AID 705;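 active = growth inhibition above 25% in both replicates, a cutoff set 3 SD above the mean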). Conditions: OD615, 24 h, at 10 µM, stronger effect = higher value.
Assay [10] is described as follows: Restrictive medium S. cerevisiae growth inhibition, OD615, pilot screen of yeast lifespan reduction project, restrictive growth control (AID 706;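 active = growth inhibition above a set limit, 3 SD over mean compound inhibition, in both replicates, cut at about 43% in these data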;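 also: modified DeaD lifespan yeast strain shifted to restrictive glucose medium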). Conditions: OD615, 48 h, at 10 µM, stronger effect = higher value.
A short description of assay [11]: viability gain of MRP-1-high H69AR cells under doxorubicin, pilot screen, MRP-1 activator project, CellTiter-Glo, duplicate (AID 807;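 active = viability increase at or above a cutoff of the median across tested compounds plus 3 SD, cut at about 8.5% in these data, passing the limit was not always enough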;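 also: compound pretreatment 18-22 h then 72 h combined with doxorubicin; 0% = doxorubicin alone and 100% = vehicle without doxorubicin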). To be noted: H69AR viability with doxorubicin, CellTiter-Glo luminescence; at 10 µM; stronger effect = higher value.
Assay [12] is described as follows: growth suppression of beta-catenin knockout HCT116, pilot screen, human colon tumor cells (AID 823;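 active = cell viability at or below a set limit in both duplicate runs, the limit being the all-compound median minus 4 SD, cut at about 23% in these data, passing the limit was not always enough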;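 also: 0% = wells killed by 20 µM Hyamine and 100% = untreated DMSO cell wells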). Conditions: CellTiter-Glo, 60 h, at 10 µM, stronger effect = lower value.
Assay [13] is described as follows: growth suppression of PTEN-deleted HCT116, pilot screen, cell-based, HCT116 clonal line, CellTiter-Glo (AID 824;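 active = viability at or below 27.92% in each of two runs, the all-compound median minus 4 SD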;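 also: 0% = 20 µM Hyamine control and 100% = vehicle cell control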). To be noted: 60 h, at 10 µM, stronger effect = lower value.
The nature of assay [14]: inhibitors of the yeast RAM network, pilot screen, dse1pr::URA3 reporter, 5-FOA selection (AID 869;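 active = inhibition over a set limit, the all-compound mean plus 3 SD, in both replicate runs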;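 also: 0% = DMSO wells with no growth and 100% = 10 µM 1-NA-PP1 with full growth; RAM network block rescues cells from 5-FOA so hits raise OD615 growth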). Conditions: S. cerevisiae dse1pr::URA3 5-FOA growth, OD615, 2 d; at 10 µM; stronger effect = higher value; strain carries analog-sensitive mutant Cbk1 kinase.
A short description of assay [15]: RAM signaling pathway blockade in yeast – S. cerevisiae, Pdr1DBD-CYC8 efflux-inhibited sensitized strain, primary screen (AID 1298;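 active = RAM network inhibition above 8.4% in each of two replicates, 3 SD over the compound average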;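 also: 0% = DMSO untreated cells without growth and 100% = 10 µM 1-NA-PP1 full growth; higher means more yeast growth rescued from 5-FOA killing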). Conditions: S. cerevisiae cbk1-as DSE1-URA3 strain, 5-FOA growth OD615, 2 d; at 50 µM; stronger effect = higher value.
Where [16] appears, read: H69AR cells + 2 uM doxorubicin, measured here: viability with 2 uM doxorubicin, stronger effect = lower value.
Setting [17] is: H69AR cells, compound alone cytotoxicity.

Sequence of Receptor tyrosine-protein kinase erbB-2 (Homo sapiens) (P04626 whole entry, looked up): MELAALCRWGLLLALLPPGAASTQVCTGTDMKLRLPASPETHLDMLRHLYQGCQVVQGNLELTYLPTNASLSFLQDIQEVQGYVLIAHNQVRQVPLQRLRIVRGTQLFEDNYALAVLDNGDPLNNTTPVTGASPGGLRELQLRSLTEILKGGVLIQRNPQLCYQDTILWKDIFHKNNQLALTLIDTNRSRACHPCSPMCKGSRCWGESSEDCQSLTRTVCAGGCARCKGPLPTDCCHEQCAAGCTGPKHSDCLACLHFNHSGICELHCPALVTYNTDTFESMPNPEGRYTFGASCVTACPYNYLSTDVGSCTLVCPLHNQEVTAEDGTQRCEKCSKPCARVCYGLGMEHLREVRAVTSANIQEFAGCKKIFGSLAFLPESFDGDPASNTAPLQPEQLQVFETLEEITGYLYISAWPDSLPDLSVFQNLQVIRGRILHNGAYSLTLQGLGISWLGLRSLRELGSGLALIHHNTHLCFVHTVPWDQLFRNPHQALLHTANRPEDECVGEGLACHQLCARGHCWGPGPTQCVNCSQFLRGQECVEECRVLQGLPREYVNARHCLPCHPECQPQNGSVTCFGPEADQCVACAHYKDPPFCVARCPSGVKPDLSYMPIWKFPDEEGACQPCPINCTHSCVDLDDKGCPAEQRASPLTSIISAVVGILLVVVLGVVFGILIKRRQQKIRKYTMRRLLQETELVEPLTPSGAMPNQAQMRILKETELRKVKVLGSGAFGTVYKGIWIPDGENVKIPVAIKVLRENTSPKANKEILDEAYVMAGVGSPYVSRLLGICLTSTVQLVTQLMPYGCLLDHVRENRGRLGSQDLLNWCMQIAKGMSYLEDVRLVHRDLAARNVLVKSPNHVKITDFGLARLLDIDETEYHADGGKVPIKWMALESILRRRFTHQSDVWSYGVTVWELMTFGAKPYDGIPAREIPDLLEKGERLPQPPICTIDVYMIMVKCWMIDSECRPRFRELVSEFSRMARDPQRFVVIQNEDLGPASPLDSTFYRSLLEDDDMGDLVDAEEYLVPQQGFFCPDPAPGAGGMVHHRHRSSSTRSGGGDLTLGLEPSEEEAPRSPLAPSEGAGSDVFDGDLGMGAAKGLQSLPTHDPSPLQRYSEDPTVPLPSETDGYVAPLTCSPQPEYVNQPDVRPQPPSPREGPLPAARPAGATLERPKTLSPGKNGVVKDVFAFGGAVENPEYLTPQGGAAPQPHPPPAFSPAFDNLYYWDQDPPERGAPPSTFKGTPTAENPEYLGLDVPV

Turning to `COc1cc(/C=N/n2cnnc2)ccc1OCC(=O)N1CCOCC1`, the viability in assay [1] was 84%; in [3], 84% (inactive); in [4] it was 99.5% (inactive); in [5], 93% (inactive); in [6] (setting [16]), 99.6%; in assay [6] (setting [17]), 93%. The viability is 104% (inactive) in assay [12] and 98.9% (inactive) in assay [13]. Moreover, the Her2 level in assay [2] was 93.5% (inactive). The differential viability (reversal) in assay [6] (H69AR cells + 2 uM doxorubicin) was -6.64% (inactive). Further, the inhibition in assay [7] is -0.9% (inactive); in assay [8] it was -1.17% (inactive); in assay [14] it was 2.55% (inactive). Further, the values for the growth inhibition in [9] and in assay [10] were -6.31% (inactive) and -6.25% (inactive), respectively. Also, in assay [11], the viability increase is -2.75% (inactive). Moreover, in assay [15], the RAM network inhibition is 6.03% (inactive).

For `Cc1cn2c(-c3ccc(Cl)cc3)nnc2s1`, the viability is 96% in [1]; 96% (inactive) in [3]; 74.7% (inactive) in assay [4]; 95.2% (inactive) in assay [5]; 99.1% in [6] (setting [16]); 95.2% in assay [6] (setting [17]). In addition, the figures for the viability in [12] and in [13] were 97.6% (inactive) and 90.3% (inactive), respectively. Besides, the Her2 level in assay [2] was 92.5% (inactive). In addition, in assay [6] (H69AR cells + 2 uM doxorubicin), the differential viability (reversal) is -3.87% (inactive). Moreover, the inhibition in assay [7] was -3.87% (inactive); in [8], 4.67% (inactive); in [14], 2.66% (inactive). The growth inhibition was -8.55% (inactive) in assay [9] and 16.2% (inactive) in assay [10]. In addition, in [11], the viability increase is -0.6% (inactive). Further, in [15], the RAM network inhibition is 4.88% (inactive).

`COc1cc2c(cc1OC)CN(C(=O)CSc1nnc3scc(-c4ccccc4)n13)CC2`: the viability in [1] is 96%; in [3] it was 96% (inactive); in assay [4], 86.7% (inactive); in [5], 85.3% (inactive); in [6] (setting [16]) it was 77.2%; in assay [6] (setting [17]), 85.3%. The values for the viability in [12] and in assay [13] were 99.4% (inactive) and 94.6% (inactive), respectively. Moreover, in assay [2], the Her2 level is 97% (inactive). The differential viability (reversal) in assay [6] (H69AR cells + 2 uM doxorubicin) is 8.16% (inactive). Also, the figures for the inhibition in [7], in assay [8] and in [14] were -0.53% (inactive), -3.77% (inactive) and 1.08% (inactive), respectively. The growth inhibition was 16.4% (inactive) in [9] and 69% (active) in assay [10]. Besides, the viability increase in [11] was -3.13% (inactive). In addition, the RAM network inhibition in assay [15] is 3.4% (inactive).

Consider `COC(=O)c1ccsc1NC(=O)CN1C(=O)CCC1=O`, for which the viability was 83.5% in assay [1]; 83.5% (inactive) in assay [3]; 83.1% (inactive) in assay [4]; 91.6% (inactive) in [5]; 69.2% in assay [6] (setting [16]); 91.6% in assay [6] (setting [17]). Besides, the viability in [12] is 100% (inactive); in [13] it was 98.7% (inactive). In addition, the Her2 level in assay [2] was 121% (inactive). Besides, in assay [6] (H69AR cells + 2 uM doxorubicin), the differential viability (reversal) is 22.4% (inactive). Also, the inhibition in [7] was -1.33% (inactive); in assay [8], 15.7% (inactive); in [14], -0.08% (inactive). Further, the values for the growth inhibition in assay [9] and in assay [10] were -2.7% (inactive) and -9.07% (inactive), respectively. Further, in assay [11], the viability increase is -1.57% (inactive). In addition, in assay [15], the RAM network inhibition is 0.15% (inactive).

For the compound `CCCc1cc(=O)oc2c(C)c3occ(C)c3cc12`, the viability in assay [1] was 112%; in assay [3] it was 112% (inactive); in assay [4] it was 64.8% (inactive); in assay [5] it was 98.2% (inactive); in assay [6] (setting [16]), 93.3%; in [6] (setting [17]) it was 98.2%. Also, the figures for the viability in [12] and in [13] were 77.4% (inactive) and 79.5% (inactive), respectively. Also, the Her2 level in assay [2] was 99.5% (inactive). For the same compound, in assay [6] (H69AR cells + 2 uM doxorubicin), the differential viability (reversal) is 4.94% (inactive). In addition, the figures for the inhibition in [7], in [8] and in [14] were -0.68% (inactive), -3.02% (inactive) and 3.16% (inactive), respectively. Also, the growth inhibition was -2.79% (inactive) in assay [9] and 0.83% (inactive) in assay [10]. In addition, in assay [11], the viability increase is -4.59% (inactive). In [15], the RAM network inhibition is 3.02% (inactive).

The values are drawn from PubChem BioAssay.
